29 molecules from PubChem BioAssay (Tox21) can be followed below.

A short description of test [1]: qHTS assay to identify small molecule antagonists of the sonic hedgehog signaling (Shh) pathway (AID 1259369; calls by dose curve; further: nearly all actives have a fitted effect of over 45% in size; further: potency means the concentration at half of the fitted maximal effect). Summed up: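 Screening used 3T3Gli1-Luc cells at 2,000 per well, compounds delivered in DMSO, and conditioned medium as agonist stimulus; plates incubated 24hr at 37 C and 5% CO2 before a 30min luciferase step.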
Background: Quantitative high-throughput screening tests each substance at several concentrations.

Test [2] in a line: qHTS assay to identify small molecule agonists of the androgen receptor (AR) signaling pathway in the presence of an antagonist - cell viability counter screen (AID 1259379).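 Further: MDA-kb2 human breast cancer cells carrying an MMTV luciferase reporter; series mostly up to about 92 µM; nearly all actives have a fitted effect of over 25% in size.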 Summed up: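 In MDA-kb2 cells (human breast carcinoma, MMTV-luciferase), compounds at 15 concentrations plus 3.0uM nilutamide; 16 hr, 37C, 0% CO2; CellTiter-Fluor fluorescence read for viability.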
Test [3] is described as follows: qHTS assay to identify small molecule agonists of the estrogen receptor beta (ER-beta) signaling pathway - cell viability counter screen (AID 1259380). Further: nearly all actives have a fitted effect of over 30% in size. Summed up:
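Viability of ER-beta-UAS-bla HEK293T cells was determined by CellTiter-Glo luminescence following 16 hr treatment with test compounds at 37C.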

Test [4] can be described thus: qHTS assay to identify small molecule antagonists of the estrogen receptor beta (ER-beta) signaling pathway - cell viability counter screen (AID 1259382). Further: series mostly up to about 92 µM; nearly all actives have a fitted effect of over 55% in size. Summed up: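 Tox21 10K library tested in qHTS format on ER-beta-bla HEK293T cells stimulated with 1nM E2; 16 hr treatment at 37C. Same-well CellTiter-Glo luminescence served as the cell viability measure.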
The target of test [5] is Estrogen receptor (Homo sapiens) (UniProt P03372). The test can be described thus: qHTS assay to identify small molecule agonists of the estrogen receptor alpha (ER-alpha) signaling pathway in the presence of an antagonist (AID 1259383; calls by dose curve; further: top concentration of the series differs between compounds; nearly all actives have a fitted effect of over 15% in size). Summed up: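 In VM7Luc4E2 cells, 4,000 per well, compounds at 15 concentrations were co-incubated 22hr at 37C with 10.0nM final ICI-182,780. Luminescence from the stably transfected 4×ERE-luciferase reporter was recorded 30min after ONE-Glo addition.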

Test [6] in a line: qHTS assay to identify small molecule agonists or antagonists of the thyroid stimulating hormone receptor (TSHR) signaling pathway - wild type cell line counter screen (AID 1259384; calls by dose curve). Summed up: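 Wild-type HEK293 cells were plated 18 h at 37 C/5% CO2, pin-dosed with compound plus Ro20-1724 medium, held 30 min at room temperature, then given cAMP-d2 and anti-cAMP-cryptate; fluorescence was read after 1 h. Fifteen concentrations, triplicate.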

In test [7] the target is Thyrotropin receptor (Homo sapiens) (UniProt P16473). The test can be described thus: qHTS assay to identify small molecule antagonists of the thyroid stimulating hormone receptor (TSHR) signaling pathway (AID 1259385; calls by dose curve; further: nearly all actives have a fitted effect of over 20% in size). Summed up:
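TSHR-HEK293 cells were plated and held 18 h at 37C/5% CO2, then given compound plus Ro20-1724 and stimulated with TSH at 1.5 ng/mL final. After 30 min at room temperature, cAMP was detected with cAMP-d2/anti-cAMP-cryptate (1 h) by fluorescence.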

The target in test [8] is Estrogen receptor beta (Homo sapiens) (UniProt Q92731). The test can be described thus: qHTS assay to identify small molecule agonists of the estrogen receptor beta (ER-beta) signaling pathway (AID 1259377; active means well fitted activation curve with a large enough effect in the signal ratio in the repeat runs, not every such curve was filed as active; the % refers to the signal ratio). Summed up:
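Reporter cells (HEK293T, ER-beta-UAS-bla) receive compounds or DMSO after a 6 hr pre-incubation. They then incubate 16 hr at 37C/5% CO2, and fluorescence from LiveBLAzer B/G substrate is measured after 2 hours at room temperature.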

For test [9] the target is unchanged. Description: qHTS assay to identify small molecule antagonists of the estrogen receptor beta (ER-beta) signaling pathway (AID 1259378; active means well fitted inhibition curve with a large enough effect in the signal ratio in the repeat runs, not every such curve was filed as active; the % refers to the signal ratio). Summed up:
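ER-beta-UAS-bla HEK293T (GripTite) cells in 2% charcoal-stripped FBS medium were preincubated 6 hr at 37C, dosed with compound, then stimulated with 1 nM E2 (final) for 16 hr; beta-lactamase reporter read by B/G FRET fluorescence after 2 hr substrate loading.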

Test [10] addresses Androgen receptor (Homo sapiens) (UniProt P10275). Description: qHTS assay to identify small molecule agonists of the androgen receptor (AR) signaling pathway in the presence of an antagonist (AID 1259381; calls by dose curve; further: nearly all actives have a fitted effect of over 15% in size). Summed up: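 Here, 15-concentration compound series were pin-transferred onto MDA-kb2 MMTV-luciferase cells already dosed with nilutamide (3.0uM final). After 16hr at 37C, ONE-Glo was added and luminescence read 30min later at room temperature.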

SMILES strings stand for the structures. Values joined by “and” are separate entries in the source; they are usually repeats but may differ in a detail not shown here. Equal values may be shown once. Values without a mark were called inactive. Inconclusive results are not listed. Active and inactive are the calls of the source. Unless noted, the call rests on the fitted dose curve; in most records, active means well fitted curve in the direction sought with a large enough effect in the repeat runs; inconclusive means weak or mixed curves; inactive means no such curve, though single readings can be large; an effect the other way counts as inactive or inconclusive.
On the % scale 0 is the no-effect control and ±100 the full control effect.

Chain of Estrogen receptor (Homo sapiens) (P03372 whole entry, looked up): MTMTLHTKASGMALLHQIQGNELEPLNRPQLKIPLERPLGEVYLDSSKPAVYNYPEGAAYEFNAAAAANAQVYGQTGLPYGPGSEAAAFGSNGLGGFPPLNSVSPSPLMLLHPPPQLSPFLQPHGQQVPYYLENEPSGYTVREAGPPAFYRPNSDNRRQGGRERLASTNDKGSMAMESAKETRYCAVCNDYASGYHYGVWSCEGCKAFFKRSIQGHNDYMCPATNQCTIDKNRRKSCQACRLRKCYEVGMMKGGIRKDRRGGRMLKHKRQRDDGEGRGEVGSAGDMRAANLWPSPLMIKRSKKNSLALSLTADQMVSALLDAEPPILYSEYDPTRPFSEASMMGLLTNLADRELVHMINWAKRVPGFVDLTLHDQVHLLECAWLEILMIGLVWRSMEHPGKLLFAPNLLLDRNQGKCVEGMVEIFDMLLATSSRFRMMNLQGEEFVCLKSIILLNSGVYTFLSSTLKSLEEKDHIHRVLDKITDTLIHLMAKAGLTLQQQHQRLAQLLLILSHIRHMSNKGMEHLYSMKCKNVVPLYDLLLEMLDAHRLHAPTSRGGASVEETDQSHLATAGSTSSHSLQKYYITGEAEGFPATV
Chain of Thyrotropin receptor (Homo sapiens) (P16473 whole entry, looked up): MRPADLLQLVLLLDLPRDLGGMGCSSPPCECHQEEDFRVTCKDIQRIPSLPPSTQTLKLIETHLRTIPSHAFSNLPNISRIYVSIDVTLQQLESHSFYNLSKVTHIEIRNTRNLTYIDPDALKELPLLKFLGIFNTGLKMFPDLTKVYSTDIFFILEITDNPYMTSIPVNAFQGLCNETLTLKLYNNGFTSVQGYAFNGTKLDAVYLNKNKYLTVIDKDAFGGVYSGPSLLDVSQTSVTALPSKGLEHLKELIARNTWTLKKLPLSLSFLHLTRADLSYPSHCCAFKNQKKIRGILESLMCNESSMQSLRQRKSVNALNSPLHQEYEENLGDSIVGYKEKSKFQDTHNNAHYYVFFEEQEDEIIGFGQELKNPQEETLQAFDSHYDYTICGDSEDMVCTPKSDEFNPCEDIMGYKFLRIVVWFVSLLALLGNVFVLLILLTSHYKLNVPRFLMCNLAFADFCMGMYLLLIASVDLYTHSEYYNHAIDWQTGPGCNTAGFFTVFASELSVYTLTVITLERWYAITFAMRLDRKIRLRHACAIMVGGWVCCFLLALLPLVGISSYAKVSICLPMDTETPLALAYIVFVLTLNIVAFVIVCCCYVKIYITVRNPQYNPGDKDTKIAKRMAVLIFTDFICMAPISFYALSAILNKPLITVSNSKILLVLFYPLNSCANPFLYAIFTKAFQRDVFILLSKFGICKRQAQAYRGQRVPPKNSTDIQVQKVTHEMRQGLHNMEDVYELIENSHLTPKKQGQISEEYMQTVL
Chain of Estrogen receptor beta (Homo sapiens) (Q92731 whole entry, looked up): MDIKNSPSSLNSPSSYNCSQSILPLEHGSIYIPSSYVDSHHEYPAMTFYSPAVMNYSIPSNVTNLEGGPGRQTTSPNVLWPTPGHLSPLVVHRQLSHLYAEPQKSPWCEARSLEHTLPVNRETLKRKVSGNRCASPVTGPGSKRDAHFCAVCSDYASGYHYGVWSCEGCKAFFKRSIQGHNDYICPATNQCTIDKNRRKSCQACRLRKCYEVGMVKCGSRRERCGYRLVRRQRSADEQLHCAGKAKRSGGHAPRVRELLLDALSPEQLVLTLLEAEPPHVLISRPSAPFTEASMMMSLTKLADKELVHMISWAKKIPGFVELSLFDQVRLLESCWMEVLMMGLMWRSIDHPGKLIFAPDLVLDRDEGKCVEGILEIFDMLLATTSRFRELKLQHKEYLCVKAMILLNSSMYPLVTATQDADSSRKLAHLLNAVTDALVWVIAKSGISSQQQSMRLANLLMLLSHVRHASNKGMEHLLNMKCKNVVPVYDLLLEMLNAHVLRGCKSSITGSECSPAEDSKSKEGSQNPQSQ
Chain of Androgen receptor (Homo sapiens) (P10275 whole entry, looked up): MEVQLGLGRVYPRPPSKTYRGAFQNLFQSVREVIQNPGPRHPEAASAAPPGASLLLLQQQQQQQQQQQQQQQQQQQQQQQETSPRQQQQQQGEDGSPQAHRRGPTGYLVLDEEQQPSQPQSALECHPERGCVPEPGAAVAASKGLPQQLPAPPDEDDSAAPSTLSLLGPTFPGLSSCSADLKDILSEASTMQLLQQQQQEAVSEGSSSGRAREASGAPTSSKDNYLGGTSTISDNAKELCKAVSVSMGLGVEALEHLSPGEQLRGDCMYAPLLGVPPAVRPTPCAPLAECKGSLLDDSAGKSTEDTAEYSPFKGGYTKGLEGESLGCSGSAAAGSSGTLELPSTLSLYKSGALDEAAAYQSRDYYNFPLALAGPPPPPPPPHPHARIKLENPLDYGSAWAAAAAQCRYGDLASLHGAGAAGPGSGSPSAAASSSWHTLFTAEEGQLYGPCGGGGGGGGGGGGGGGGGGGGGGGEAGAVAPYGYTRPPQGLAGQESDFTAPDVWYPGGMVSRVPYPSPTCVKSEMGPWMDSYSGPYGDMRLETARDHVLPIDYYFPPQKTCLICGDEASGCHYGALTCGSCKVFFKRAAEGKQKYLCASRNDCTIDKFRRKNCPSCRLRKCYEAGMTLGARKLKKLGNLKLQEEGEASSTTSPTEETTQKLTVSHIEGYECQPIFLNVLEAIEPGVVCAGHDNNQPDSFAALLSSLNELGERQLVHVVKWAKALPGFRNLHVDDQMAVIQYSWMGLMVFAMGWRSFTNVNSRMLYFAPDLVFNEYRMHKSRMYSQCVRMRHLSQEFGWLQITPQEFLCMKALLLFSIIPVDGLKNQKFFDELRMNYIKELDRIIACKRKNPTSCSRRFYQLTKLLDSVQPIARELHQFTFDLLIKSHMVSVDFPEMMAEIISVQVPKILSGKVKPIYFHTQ

`CN(C)C1CCCCC1`: the Potency result in test [1], in [2], in test [3], in test [4] and in test [5] was “inactive” in each case.
Regarding `CCCC(C)C1(CC)C(=O)N=C(S)NC1=O` (configuration not stated), the Potency entry in [1], in test [2], in [3] and in test [4] was “inactive” in each case.
For `CC(C)(C)c1cc(O)ccc1O`, the Potency in [1] was 7.7 µM (active) and 3.86 µM (active). Besides, the Potency entry in test [2], in test [3], in test [4] and in [5] was “inactive” throughout.
On to `O=C(Cl)c1ccccc1`, for which the Potency result in [1], in [2], in test [3], in test [4] and in test [5] was “inactive” in each case. For the same molecule, the molecule was called inactive in [6] and in test [7].
`N#CN=C1SCCN1Cc1ccc(Cl)nc1`: the Potency entry in test [1], in [2], in test [3], in test [4] and in test [5] was “inactive” each time. Besides, the call in test [6] and in test [7] was inactive.
In the case of `CS(=O)(=O)c1ccc(C(=O)C2C(=O)CCCC2=O)c(Cl)c1COCC(F)(F)F`, the Potency entry in test [1], in test [2], in test [3], in test [4] and in test [5] was “inactive” in each case. Further, the outcome in [6] and in test [7] was inactive.
For the molecule `CCCCCCCC(=O)Cl`, the Potency entry in [1], in [2], in test [3], in test [4] and in test [5] was “inactive” throughout. In addition, the call in test [6] and in test [7] was inactive.
For the molecule `CON(C)C(=O)Nc1ccc(Br)cc1`, the Potency result in [1], in test [2], in test [3] and in test [4] was “inactive” in each case. The call in test [7] was inactive.
In the case of `CC(C)(C)NC[C@H](O)c1ccc(O)cc1Cl`, the Potency result in test [1], in test [2], in [3] and in [4] was “inactive” throughout. In [7], the molecule was called inactive.
For the molecule `O=C(O)C(Br)(Br)Br`, the Potency entry in test [1], in [2], in [3], in [4] and in test [5] was “inactive” each time. The outcome in test [6] and in [7] was inactive.
Turning to `CC(C)C(C)(N)C#N` (configuration not stated), the Potency result in test [1], in test [2], in test [3] and in test [4] was “inactive” in each case.
Regarding `CN1C(=O)COc2c(C(=O)NC3CN4CCC3CC4)cc(Cl)cc21` (configuration not stated), the Potency result in test [1], in [2], in test [3], in test [4] and in test [5] was “inactive” in each case.
For the molecule `O=[N+]([O-])CCO`, the Potency entry in test [1], in [2], in test [3], in test [4] and in test [5] was “inactive” in each case.
In the case of `CC1=C2[C@H]3OC(=O)[C@@H](C)[C@@H]3CC[C@@]2(C)C=CC1=O`, the Potency entry in test [1], in test [2], in test [3] and in [4] was “inactive” in each case.
As to `CCOC(=O)COc1ccc(Cl)cc1Cl`, the Potency result in [1], in [2], in test [3] and in test [4] was “inactive” in each case. Besides, the molecule was classed as inactive in [6] and in test [7].
As to `Brc1c(Br)c(Br)c(Br)c(Br)c1Br`, in test [1], the activity change, negative = inhibition is -28% [at 8.39 µM]. In addition, the activity change, negative = cytotoxicity is 0.311% [at 8.39 µM] in [2], -3.01% [at 8.39 µM] in [3] and -0.381% [at 8.39 µM] in [4]. The activation in [5] was -2.37% [at 8.39 µM]. Further, the cAMP activity change in test [6] is 7.95% [at 8.39 µM].
With `CCCCOC(C)=O`, the Potency entry in test [1], in test [2], in test [3] and in [5] was “inactive” throughout. For the same molecule, the molecule was classed as inactive in test [6].
For the molecule `Cc1cccc2sc3nncn3c12`, the Potency entry in [1], in [2], in [3] and in test [5] was “inactive” throughout. For the same molecule, the outcome in test [6] was inactive.
As to `COC(=O)[C@@H](N)CCCN/C(N)=N/[N+](=O)[O-]`, the Potency entry in [1], in [2], in test [3] and in test [4] was “inactive” each time. Besides, the outcome in [6] and in test [7] was inactive.
For `NCC1(CC(=O)O)CCCCC1`, the Potency result in test [1], in [2], in [3] and in test [4] was “inactive” in each case. Moreover, in test [6], the result was inactive.
Turning to `COC1=CC(=O)O[C@@H](/C=C/c2ccccc2)C1`, the Potency result in test [8], in [2] and in test [4] was “inactive” each time. In addition, in [7], the outcome was inactive.
For the molecule `CCC(=O)OC1(c2ccccc2)CCN(C)CC1`, the Potency entry in [2], in test [3] and in test [4] was “inactive” in each case. The molecule was classed as inactive in test [6] and in test [7].
On to `CCN[C@H](C)Cc1cccc(C(F)(F)F)c1`, for which the Potency entry in [1], in [2], in test [3] and in test [5] was “inactive” each time. Besides, the call in test [6] and in [7] was inactive.
Take `CCc1ccc(C2CCNCC2)cc1`: the Potency result in [8], in test [2], in test [3], in test [10], in test [4] and in test [5] was “inactive” throughout. The molecule was classed as inactive in test [9], in test [6] and in test [7].
Turning to `Cc1ccc(Cl)c(O)c1`, the Potency entry in test [2], in test [3], in test [4] and in test [5] was “inactive” each time. Besides, the molecule was called inactive in test [7].
Consider `O=C(NC(=O)c1c(F)cccc1F)Nc1cc(Cl)c(F)c(Cl)c1F`, for which the Potency entry in [2], in test [3], in test [4] and in [5] was “inactive” each time.
For the molecule `Nc1c(Cl)c(F)nc(OCC(=O)O)c1Cl`, the Potency entry in test [8], in test [2], in test [3], in test [10], in test [4] and in [5] was “inactive” throughout. The outcome in test [9], in [6] and in test [7] was inactive.
On to `C=C(Cl)CSC(=S)N(CC)CC`, for which the Potency result in test [8], in [2], in test [3] and in test [4] was “inactive” in each case. For the same molecule, the call in test [9] was inactive.
`C#CCOC(=O)/C=C(C)/C=C/CC(C)CCCC(C)C` (configuration not stated): the Potency entry in test [1], in test [2], in test [3] and in test [5] was “inactive” each time. In test [7], the molecule was called inactive.
